Compound activity: PubChem, The Scripps Research Institute Molecular Screening Center
An excerpt weighted towards active compounds, which were near 3.5% of everything screened.
GPR151 activ = activators of human GPR151; activation, % at 11.2 µM; PathHunter beta-arrestin GPR151 cells, luminescence; 650,000 tested, 1% active; AID 1508602; Q8TDV0; in the data active = activation above about 4.9%;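 also: 0% = median of compound wells and 100% = cells with positive control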
Target sequence (Q8TDV0 whole entry, looked up): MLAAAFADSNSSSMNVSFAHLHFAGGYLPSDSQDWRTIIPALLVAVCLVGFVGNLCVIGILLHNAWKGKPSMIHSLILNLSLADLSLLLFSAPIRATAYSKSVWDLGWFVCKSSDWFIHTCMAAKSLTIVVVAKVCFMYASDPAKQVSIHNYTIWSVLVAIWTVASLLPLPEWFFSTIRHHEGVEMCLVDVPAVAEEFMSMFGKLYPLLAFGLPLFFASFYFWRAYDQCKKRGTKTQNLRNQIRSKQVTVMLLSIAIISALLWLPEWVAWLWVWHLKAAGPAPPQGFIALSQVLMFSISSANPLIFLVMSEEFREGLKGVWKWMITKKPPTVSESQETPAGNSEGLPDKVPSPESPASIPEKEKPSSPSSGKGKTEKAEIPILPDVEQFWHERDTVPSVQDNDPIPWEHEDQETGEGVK
FBW7 activator = human FBW7 E3 ligase activation, primary screen; Q969H0; AlphaScreen FBW7–phospho-cyclin E peptide binding, activator screen; normalized activity (activation), % at 26.1 µM; 650,000 tested, 0.13% active; AID 1259310; in the data active = normalized activity above about 1.9%;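 also: purified mutant Fbw7 with reduced substrate affinity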
TEAD-YAP inh = TEAD-YAP interaction inhibition | HEK-TIYL cells, TEAD-Gal4/YAP UAS-luciferase luminescence | inhibition, % at 9.12 µM | 640,000 tested, 1.4% active | AID 1259422; in the data active = inhibition above about 32%;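 also: 0% = median of test compound wells and 100% = reference inhibitor wells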
MITF inh = inhibitors of human MITF. AlphaScreen MITF homodimerization, bead proximity signal. 650,000 tested, 0.91% active. inhibition, % at 2.6 µM; in the data active = inhibition above about 50%;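 also: 0% = vehicle wells with protein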
GPR151 conf act = confirmation of human GPR151 activators | shares compounds with GPR151 activ | GPR151 PathHunter beta-arrestin cells, luminescence, 90 min; % of EA-reagent control over plate median | activation, % at 11.2 µM | 6,700 tested, under 10 active | AID 1508609;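 active = mean percent activation across replicates above the confirmation screen cutoff of 4.91%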
GPR119 ag = GPR119 activation, counter-screen for GPR151 activators; activation, % at 11.2 µM; shares compounds with GPR151 activ; AID 1508611; 6,700 tested, 0.3% active; GPR119 PathHunter beta-arrestin cells, luminescence, 90 min; 0 = compound-well median, 100 = enzyme-acceptor control;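 active = mean percent activation in the counterscreen above 29.09%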;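 also: counterscreen on off-target GPR119 to flag nonselective hits from the GPR151 activator screen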
* = called active by the depositor; · = no result given; ! = repeats disagree.

SMILES	GPR151 activ	FBW7 activator	TEAD-YAP inh	MITF inh	GPR151 conf act	GPR119 ag
CCOC(=O)CN(Cc1sccc1C)C(=O)Nc1ccccc1	0	0	-15	-5	·	·
Cc1cc(C)cc(NC(=O)COc2cccc(C)c2)c1	6.3*	0	5	-17	-1	2
COc1cccc(/C(C)=N/NS(=O)(=O)c2ccc(Cl)cc2)c1	5.3*	0	-2	-23	1	18
O=C1NC(=O)C(=Cc2ccc(OC(=O)c3ccccc3Cl)cc2)C(=O)N1	5.5*	-1	-3	-10	0	3
O=C(NC1CC2CCCC(C1)N2CC(=O)N1CCCc2ccccc21)C1CCCCC1 (stereo not drawn)	8.7*	0	7	15	0	6
CCCc1ccc(S(=O)(=O)Nc2ccc3c(c2)CC(=O)N3C)cc1	4.9*	0	8	2	0	-17
O=C(c1cnc(CN2CCCC2)s1)N1CCc2c([nH]c3ccccc23)C1c1ccccn1 (stereo not drawn)	0	0	2	-2	·	·
COc1c(Cl)cc(C(=O)NCc2ccc3c(c2)OCO3)cc1Cl	5.9*	0	-6	0	0	-8
CC(C)C1=NOC(C(=O)N2CCC(CO)(Cc3cccc(C(F)(F)F)c3)CC2)C1 (stereo not drawn)	5.2*	0	-7	-3	1	14
COc1ccc(Cc2nnc(Nc3ccccc3C)[nH]c2=O)cc1	-1	0	7	12	·	·
COC(=O)c1ccc(/C=C2\NC(=S)N(c3ccc(OC)cc3)C2=O)cc1	6.7*	0	12	5	0	2
CCOc1ccc2c(c1)/C(=C1/SC(C(C)=O)=C(c3ccccc3)S1)C(=S)C(C)(C)N2	-1	0	4	7	·	·
Cc1cc(C)c(NC(=O)CSc2nc(C)cc(=O)[nH]2)c([N+](=O)[O-])c1	8.2*	0	-11	-1	-1	-11
CCC(C)c1ccc(NC(=O)CN(C)CC(=O)Nc2cccc(OC)c2)cc1 (stereo not drawn)	6.1*	0	-1	33	1	-3
O=C(CN1C(=O)c2cccc([N+](=O)[O-])c2C1=O)OCC(=O)c1ccccc1Cl	2	0	2	15	·	·
CCNc1nc(C)cc(NCCN(C(C)C)C(C)C)n1	3	0	6	-2	·	·
CCOC(=O)C1CCN(C(=O)/C=C/c2cccc([N+](=O)[O-])c2)CC1	6.6*	0	-7	0	0	1
O=C(CSc1nc2ccc(N3CCCCC3)cc2c(=O)n1Cc1ccccc1)NCc1ccccc1	1	0	-8	-11	·	·
CCOc1ccc(/C=C2\SC(=S)N(CC(=O)Nc3ccc(O)cc3)C2=O)cc1	5.7*	0	0	2	2	6
CCc1c(C(=O)NCc2ccccc2OC)[nH]c(C)c1C(C)=O	0	0	-10	3	·	·
Cc1ccc(C2CC(c3cccs3)=NN2C(=O)CSc2nnc(CNC(=O)COc3ccccc3)n2-c2cccc(C)c2C)cc1 (stereo not drawn)	-1	0	-1	-10	·	·
CCOC(=O)C1=CN(c2ccc(C(=O)OC)cc2)C=C(C(=O)OCC)C1c1cccs1	-1	1	9	22	·	·
CCOC(=O)C1=C(C)N=c2s/c(=C\c3ccc(-c4ccc(C(=O)O)cc4)o3)c(=O)n2C1c1ccccc1OC (stereo not drawn)	2	0	0	-12	·	·
CC(C)c1csc(CN2CCCC(CNC(=O)c3cccs3)C2)n1 (stereo not drawn)	6.1*	0	24	6	1	-7
Ic1ccc(Nc2nc3nonc3nc2N2CCOCC2)cc1	0	0	5	-5	·	·
CCCCN(C)CC(C)(C)NS(=O)(=O)c1ccc(Cl)cc1	-1	1	-10	17	·	·
COCC1CCN(c2nc3nonc3nc2NCc2cccs2)CC1	0	0	1	-3	·	·
CCc1nc2ccccc2c(NC(=O)CN2CCC(C)CC2)c1C	5.3*	0	-2	44	0	-3
CCCOc1ccc(/C(O)=C2/C(=O)C(=O)N(CCCN(C)C)C2c2ccc(F)cc2)c(C)c1 (stereo not drawn)	5.3*	0	2	-4	-1	0
O=C(Nc1cccnc1Cl)c1cnn2c(C(F)(F)F)cc(-c3cccs3)nc12	-1	0	0	3	·	·
